Compound activity: PubChem, several laboratories
SSB-PriA inh: inhibitors of Klebsiella pneumoniae PriA binding to SSB C-terminal tail, primary screen, biochemical, AlphaScreen; AlphaScreen SSBct-PriA binding, biotinylated peptide; PriA–SSB C-terminal tail interaction (Klebsiella pneumoniae); actives 0.6% (n = 430,000); inhibition, % at 33 µM; in the data active = inhibition mostly above about 37%, no sharp cut-off; inactive = mostly below about 20%;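 also: plate controls were negative control peptide for no effect and reference peptide for full effect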
RecA splice inh: Mtb RecA intein splicing inhibitors, primary screen, biochemical, fluorescence, HTS; Protein RecA (Mycobacterium tuberculosis (strain ATCC 25618 / H37Rv)), P9WHJ3; cell-free RecA intein splicing; inhibition, % (no concentration beside the values); actives 0.75% (n = 290,000); AID 2221, 2009; in the data active = inhibition above about 30%;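 also: 0% = vehicle wells and 100% = reference inhibitor control wells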
Target sequence (P9WHJ3 whole entry, looked up, canonical isoform): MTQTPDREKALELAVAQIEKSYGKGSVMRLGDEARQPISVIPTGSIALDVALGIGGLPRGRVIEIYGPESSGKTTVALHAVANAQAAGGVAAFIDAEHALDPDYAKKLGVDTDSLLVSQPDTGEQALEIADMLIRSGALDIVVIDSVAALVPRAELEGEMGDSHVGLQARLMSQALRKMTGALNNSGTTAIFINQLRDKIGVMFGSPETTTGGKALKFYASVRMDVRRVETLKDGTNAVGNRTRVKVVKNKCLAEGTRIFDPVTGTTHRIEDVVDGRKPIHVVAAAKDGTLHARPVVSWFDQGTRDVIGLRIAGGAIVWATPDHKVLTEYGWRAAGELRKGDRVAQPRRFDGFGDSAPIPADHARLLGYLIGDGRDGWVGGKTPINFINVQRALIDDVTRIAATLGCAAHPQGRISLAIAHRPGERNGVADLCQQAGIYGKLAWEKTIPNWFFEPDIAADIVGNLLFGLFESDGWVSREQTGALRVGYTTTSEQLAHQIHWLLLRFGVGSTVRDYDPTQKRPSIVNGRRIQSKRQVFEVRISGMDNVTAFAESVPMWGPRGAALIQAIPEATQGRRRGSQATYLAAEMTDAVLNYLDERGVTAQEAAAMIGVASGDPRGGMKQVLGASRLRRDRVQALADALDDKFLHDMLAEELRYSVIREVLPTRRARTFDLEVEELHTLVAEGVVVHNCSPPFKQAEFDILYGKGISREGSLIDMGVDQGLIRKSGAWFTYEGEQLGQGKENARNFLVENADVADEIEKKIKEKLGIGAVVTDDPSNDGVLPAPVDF
VHR inh abs: VHR1 phosphatase inhibitors, primary screen, biochemical, absorbance, uHTS. recombinant VHR phosphatase, pNPP absorbance. inhibition, % at 13.3 µM. actives 0.52% (n = 290,000). Dual specificity protein phosphatase 3 (Homo sapiens), P51452. AID 1654, 2009; in the data active = inhibition above about 50%
CCHF vOTU inh: CCHFV vOTU protease inhibitors, primary screen, biochemical, Pep-AMC substrate, fluorescence; inhibition, % at 11.5 µM; AID 651958, 2012; actives 0.55% (n = 370,000); in the data active = inhibition above about 30%; also: 0% = vehicle wells with enzyme and 100% = no enzyme wells
3CLpro inhibitor: SARS-CoV 3CLpro protease inhibitors, primary screen, biochemical, quenched FRET. Replicase polyprotein 1ab (Severe acute respiratory syndrome coronavirus), P0C6X7. recombinant SARS-CoV 3CLpro, quenched FRET peptide cleavage. inhibition, % at 6 µM. actives 0.14% (n = 290,000); in the data active = inhibition above about 12%
An asterisk follows results filed as active; . = no result given; ! = a repeat was not active. Shown are actives, neighbours in structure and some others; about 1.7% of the full set was active somewhere.

SMILES | SSB-PriA inh | RecA splice inh | VHR inh abs | CCHF vOTU inh | 3CLpro inhibitor
COc1cc(/C=C2\SC(=S)NC2=O)ccc1OS(=O)(=O)c1ccccc1 | . | 25 | -5 | . | 3
COc1ccc(Cl)cc1NC(=O)CN1CCN(c2cccc(C)c2C)CC1 | -4 | . | . | . | .
Cc1nc2cc(OCc3cc(C(=O)NC(C)c4cnn(C)c4)no3)ccc2s1 (stereo not drawn) | -1 | -3 | 51* | 28 | 1
CC(C)CCN1C(=O)C(C)(C)COc2ccc(NC(=O)c3cn(C)nn3)cc21 | -9 | . | . | . | .
COC(=O)c1ccc(CN2CCC(COCc3ccc(F)cc3)CC2)o1 | 5 | . | . | . | .
Cc1[nH]n(-c2ccccc2)c(=O)c1/C=N/N1C(=O)c2ccc3c4c(ccc(c24)C1=O)CC3 | . | 12 | 51* | 8 | 3
CCN(Cc1ccccc1)S(=O)(=O)c1ccc(C(=O)N(CCCN(C)C)c2nc3cc(OC)ccc3s2)cc1 | 51*! | 0 | . | 11 | .
CC[N+]1=C(C)C(C)(C)c2cc(C)ccc21 | 52* | 1 | 20 | 1 | 7
CC1CCN(C2(O)C(=O)Nc3ccc(Br)cc32)CC1 (stereo not drawn) | 10 | 2 | 16 | 3 | -2
O=C(NCCO)c1ccc2nc(-c3ccco3)c(-c3ccco3)nc2c1 | 14 | 13 | 42 | 77* | 4
CCCN1CCCc2cc(CCNS(=O)(=O)c3ccc(NC(C)=O)cc3C)ccc21 | 70* | . | . | . | .
CC(C)n1nnc(-c2ccc(C(=O)Nc3nc(-c4ccccn4)cs3)cc2)n1 | 74* | . | . | . | .
O=C(C1CCN(c2ncnc3c2nc2n3CCCCC2)CC1)N1CCCCC1 | 12 | 1 | 52* | 3 | -4
C=CCc1ccc(OCCn2nnc3ccccc32)c(OC)c1 | -12 | 2 | 56* | -9 | -1
Cc1c(O)c2ccccc2n(-c2ccccc2)c1=O | -5 | 0 | . | 3 | .
O=C(C[n+]1ccc(CCSc2ccc(F)cc2)cc1)c1ccccc1 | 46* | -1 | 5 | . | -1
COc1ccccc1Nc1n[nH]c(=S)s1 | 1 | -7 | 51* | -12 | 3
Cc1cc(NC(=O)C2CCN(S(=O)(=O)c3cccs3)CC2)n(C(C)C)n1 | -13 | . | . | . | .
CCOc1ccc(C(O)=C2C(=O)C(=O)N(c3ccc(OC)cc3)C2c2ccccc2[N+](=O)[O-])cc1 (stereo not drawn) | 1 | . | . | . | .
O=[N+]([O-])c1ccc(N2CCCCCC2)c2ncccc12 | 42* | 10 | 0 | -2 | 3
O=C(N/N=C\c1cccc2ccccc12)c1cc(-c2ccc(F)cc2)n[nH]1 | 11 | . | . | . | .
CC1(C)CC(CCNC(=O)CCl)(c2ccccc2)CCO1 (stereo not drawn) | 2 | 32* | -3 | 10 | 7
CN1CCN(C(=S)c2cn(Cc3cccc(F)c3)c3ccccc23)CC1 | 25 | -4 | 33 | 9 | 1
Cc1ccc2nc3c(cc2c1)c(C)nn3-c1ccccc1 | -78 | -34 | -29 | -10 | -1
CCOc1ccc(NC(=S)Nc2ccc(F)cc2)cc1 | -1 | 1 | 18 | -19 | -5
SMILES | SSB-PriA inh | RecA splice inh | VHR inh abs | CCHF vOTU inh | 3CLpro inhibitor
Cc1ccnc(SC2CC(=O)N(c3ccc(C(C)C)cc3)C2=O)n1 (stereo not drawn) | -20 | 4 | 51* | 7 | -1
CS(=O)(=O)c1ccc(N2CCN(c3ccccc3)CC2)c([N+](=O)[O-])c1 | 10 | . | . | . | .
CCOC(=O)N1CCC2(CC1)C(C#N)=C(N)Oc1c2c(C)nn1-c1cccc(Cl)c1 | 16 | 63* | 17 | -6 | -1
N=C(N)Sc1cn(Cc2cccc(F)c2)c2ccccc12 | 45* | . | . | . | .
C=CCN1C(=O)C(C)(C)COc2cc(NC(=O)c3cc(OCC)c(OCC)c(OCC)c3)ccc21 | 1 | . | . | . | .
CN(C)S(=O)(=O)c1ccc(C(=O)N2CC(c3nc(-c4ccc[nH]c4=O)no3)C2)cc1 | -11 | . | . | . | .
CCC(C)OC(=O)c1cc(C)nc2c(Br)cc(Br)cc12 (stereo not drawn) | -13 | 1 | 58* | 12 | 0
O=C(Nc1ccc2c(c1)OCO2)c1ccc(N2CCCC2)c([N+](=O)[O-])c1 | 39* | 10 | -2 | 15 | 0
O=C(NCC(O)c1csc2ccccc12)c1ccc(S(=O)(=O)N2CCCC2)cc1 (stereo not drawn) | 0 | . | . | . | .
O=C(Cc1c(Cl)cccc1Cl)NCCc1ccc(Cl)cc1 | -14 | 4 | 14 | -12 | -1
c1ccc(-c2noc(-c3ccco3)n2)nc1 | -19 | -1 | -8 | 1 | 4
CCN1CCN(CCC(=O)Nc2cc(OC)cc(OC)c2)CC1 | -3 | 4 | 51* | 15 | -4
CC1(C)COc2ccc(NS(=O)(=O)c3cccc4ccccc34)cc2NC1=O | 17 | . | . | . | .
O=C(NCCCN1CCCC1=O)c1c(O)nc2ccccn2c1=O | -2 | -2 | 52* | -13 | 1
CSc1cccc2sc(NC(=O)c3ccccc3NS(=O)(=O)c3ccc(C)cc3)nc12 | -10 | . | . | . | .
CC[n+]1c(C)sc2sc3ccccc3c21 | . | 0 | -3 | . | -4
CN(C)c1ccc(CCCNC(=O)C(=O)Nc2cccc(C(F)(F)F)c2)cc1 | 2 | . | . | . | .
